From PubChem BioAssay (NCI) come the findings set out here.

Test systems include DU-145 prostate; K-562 leukemia; MALME-3M melanoma; MDA-MB-231 breast; RXF 393 renal; SF-268 CNS; SF-295 CNS; SF-539 CNS; UACC-257 melanoma; M14 melanoma; HCT-15 colon; HT29 colon; SNB-75 CNS; SNB-19 CNS; U251 CNS; PC-3 prostate; SK-MEL-5 melanoma; UACC-62 melanoma; LOX IMVI melanoma; SK-MEL-28 melanoma.
Assay in all cases: NCI-60 one-dose screen, 48 h (100 = growth as untreated, 0 = no growth, -100 = all killed)
Details in all cases: 10 µM unless noted

Structures are written as SMILES. Compounds without any hit were thinned out: in the full panel of roughly 83,000, 20% have a hit.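 Compound tested at a single concentration for 48 hours in 96-well plates; a percent growth value below 10 was scored as active.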 Unmarked numbers belong to inactive results. Calls of active or inactive are those of the source.

For the compound `COc1ccc(/C=C/C(=O)c2cc3c(N)c(C(=O)Nc4cccc5ccccc45)sc3nc2C)cc1`, the growth in the assay with DU-145 prostate was 84.5%; in the assay with K-562 leukemia, 28.8%; with MALME-3M melanoma it was 64.7%; in the assay on MDA-MB-231 breast, 93%; in the assay on RXF 393 renal, 63.4%; in the assay on SF-268 CNS, 74.5%. For the same compound, the growth with SF-295 CNS was 54.4%; in the assay with SF-539 CNS, 76.9%; in the assay on UACC-257 melanoma, 65.2%; in the assay on M14 melanoma, 60%; in the assay on HCT-15 colon, 44.1%; with HT29 colon, 70.2%. In addition, the growth is 53.6% in the assay on SNB-75 CNS; 56.3% in the assay with SNB-19 CNS; 45.3% with U251 CNS; 75.6% in the assay with PC-3 prostate; 68.9% in the assay on SK-MEL-5 melanoma; 21.3% with UACC-62 melanoma. Further, the growth with LOX IMVI melanoma was 60.1%; in the assay with SK-MEL-28 melanoma it was 64.9%.
For the compound `COc1ccc2[nH]c(C(=O)N3CCN(C(=O)OCc4ccc5c(Cl)cc(Cl)c(O)c5n4)CC3)cc2c1`, the growth in the assay with DU-145 prostate was -88.6% (active); with K-562 leukemia it was 4.22% (active); with MALME-3M melanoma, -94.4% (active); with MDA-MB-231 breast, -82.2% (active); in the assay on RXF 393 renal, -92.9% (active); in the assay on SF-268 CNS, -91.1% (active). For the same compound, the growth is 34% with SF-295 CNS; -99.3% (active) in the assay with SF-539 CNS; -43.2% (active) with UACC-257 melanoma; -66.4% (active) in the assay with M14 melanoma; -44.2% (active) with HCT-15 colon; -67.1% (active) with HT29 colon. For the same compound, the growth in the assay on SNB-75 CNS is -98.5% (active); in the assay on SNB-19 CNS it was 35.3%; in the assay with U251 CNS it was -97.9% (active); with PC-3 prostate it was -73.4% (active); in the assay with SK-MEL-5 melanoma, -99% (active); in the assay with UACC-62 melanoma it was -97.4% (active). The growth is -95.3% (active) in the assay on LOX IMVI melanoma and -95.8% (active) with SK-MEL-28 melanoma.
Regarding `CCOC(=O)n1ccn(C)c1=S`, the growth is 112% in the assay with DU-145 prostate; 103% in the assay on K-562 leukemia; 102% in the assay on MALME-3M melanoma; 117% in the assay on MDA-MB-231 breast; 115% in the assay on RXF 393 renal; 106% with SF-268 CNS. For the same compound, the growth is 92% in the assay with SF-295 CNS; 95.7% in the assay with SF-539 CNS; 97.3% in the assay on UACC-257 melanoma; 97% in the assay with M14 melanoma; 104% in the assay with HCT-15 colon; 96.2% in the assay with HT29 colon. The growth in the assay on SNB-75 CNS was 104%; in the assay on SNB-19 CNS it was 110%; in the assay with U251 CNS, 100%; in the assay on PC-3 prostate it was 91%; in the assay on SK-MEL-5 melanoma, 109%; in the assay on UACC-62 melanoma, 108%. The growth in the assay on LOX IMVI melanoma is 105%; with SK-MEL-28 melanoma, 108%.
As for `COc1cc(OC)c(/C=C/C(=O)c2c(OC)cccc2OC)c(OC)c1`, the growth with DU-145 prostate was 6.79% (active); with K-562 leukemia, 10.5%; in the assay on MALME-3M melanoma, 51.4%; in the assay with MDA-MB-231 breast it was 15%; with RXF 393 renal, -60.8% (active); with SF-268 CNS it was 32%. For the same compound, the growth was 1.38% (active) with SF-295 CNS; -11.4% (active) in the assay with SF-539 CNS; 43.6% in the assay on UACC-257 melanoma; -44.3% (active) with M14 melanoma; 15.7% with HCT-15 colon; 0.507% (active) in the assay on HT29 colon. For the same compound, the growth in the assay with SNB-75 CNS is 10.6%; in the assay with SNB-19 CNS, 19.3%; in the assay with U251 CNS, 5.71% (active); in the assay on PC-3 prostate, 11.6%; with SK-MEL-5 melanoma it was 1.1% (active); in the assay with UACC-62 melanoma it was -20.6% (active). In addition, the values for the growth with LOX IMVI melanoma and with SK-MEL-28 melanoma were -4.2% (active) and 13.2%, respectively.
For the compound `NC(=O)CSc1oc(-c2ccccc2)nc1S(=O)(=O)c1ccc(Br)cc1`, the growth in the assay on DU-145 prostate is 85.6%; in the assay with K-562 leukemia, 91.7%; in the assay on MALME-3M melanoma, 59.4%; in the assay on MDA-MB-231 breast, 52.7%; in the assay on RXF 393 renal it was 46.5%; in the assay with SF-268 CNS it was 72.6%. For the same compound, the growth in the assay with SF-295 CNS is 80.7%; in the assay on SF-539 CNS it was 45.7%; with UACC-257 melanoma, 84.7%; in the assay with M14 melanoma, 83.5%; with HCT-15 colon, 90.6%; in the assay on HT29 colon it was 50.2%. The growth was 9.67% (active) with SNB-75 CNS; 83% in the assay on SNB-19 CNS; 54.6% in the assay on U251 CNS; 77.9% with PC-3 prostate; 55.7% in the assay on SK-MEL-5 melanoma; 49.5% in the assay on UACC-62 melanoma. Besides, the growth was 94.3% in the assay with LOX IMVI melanoma and 87.7% with SK-MEL-28 melanoma.
Regarding `COC1=CC(c2ccc[nH]2)=N/C1=C\c1[nH]c(C)c(C(=O)OC(C)C)c1C`, the growth with DU-145 prostate was 10.5%; in the assay with K-562 leukemia it was 2.07% (active); in the assay on MALME-3M melanoma, -74.3% (active); in the assay with MDA-MB-231 breast, -67% (active); with RXF 393 renal, -17.7% (active); in the assay on SF-268 CNS, 6.34% (active). In addition, the growth was -76% (active) with SF-295 CNS; -58.6% (active) in the assay on SF-539 CNS; -37.7% (active) in the assay with UACC-257 melanoma; -67.5% (active) in the assay on M14 melanoma; -30.1% (active) with HCT-15 colon; -11.6% (active) with HT29 colon. Further, the growth was -15.7% (active) in the assay with SNB-75 CNS; 21.1% in the assay on SNB-19 CNS; -26.7% (active) with U251 CNS; 8.84% (active) in the assay on PC-3 prostate; -99.5% (active) with SK-MEL-5 melanoma; -62.9% (active) with UACC-62 melanoma. Also, the growth in the assay on LOX IMVI melanoma is -92.4% (active); in the assay with SK-MEL-28 melanoma, -54.5% (active).
With `CCO/C=N/C1=C(C#N)C(c2ccc(Cl)cc2)c2sc3c(F)cccc3c2O1` (stereo not given), the growth in the assay with DU-145 prostate was 88.2%; in the assay with K-562 leukemia, 24.6%; in the assay with MALME-3M melanoma, 71.3%; in the assay on MDA-MB-231 breast, 71.3%; in the assay with RXF 393 renal, 76.9%; in the assay on SF-268 CNS, 68.5%. Besides, the growth in the assay with SF-295 CNS was 52.8%; in the assay with SF-539 CNS, 81.6%; in the assay with UACC-257 melanoma, 89%; with M14 melanoma, 46.1%; in the assay with HCT-15 colon, 35.7%; in the assay on HT29 colon, 89.5%. Further, the growth in the assay on SNB-75 CNS was 42.6%; with SNB-19 CNS it was 51.2%; with U251 CNS, 45.7%; in the assay with PC-3 prostate it was 67.1%; in the assay with SK-MEL-5 melanoma, 64.9%; in the assay with UACC-62 melanoma, 35.9%. The growth is 51.8% in the assay on LOX IMVI melanoma and 73.6% with SK-MEL-28 melanoma.
